Experimental data taken from the GenesisPotency data set.
Screen size: about 290,000 compounds; about 3,000 (1%) were called active. No stated cut-off is given here; in the data, active means inhibition mostly above about 36% (no sharp cut-off); inactive means mostly below about 34%. The sample as a whole holds a higher share of actives than the screen did.

target: T1, Nucleotide-binding oligomerization domain-containing protein 1, Homo sapiens (UniProt Q9Y239); experiment: NOD1 signaling inhibitors, primary screen, cell-based, luminescence, uHTS (AID 1578)
T1 sequence (whole entry): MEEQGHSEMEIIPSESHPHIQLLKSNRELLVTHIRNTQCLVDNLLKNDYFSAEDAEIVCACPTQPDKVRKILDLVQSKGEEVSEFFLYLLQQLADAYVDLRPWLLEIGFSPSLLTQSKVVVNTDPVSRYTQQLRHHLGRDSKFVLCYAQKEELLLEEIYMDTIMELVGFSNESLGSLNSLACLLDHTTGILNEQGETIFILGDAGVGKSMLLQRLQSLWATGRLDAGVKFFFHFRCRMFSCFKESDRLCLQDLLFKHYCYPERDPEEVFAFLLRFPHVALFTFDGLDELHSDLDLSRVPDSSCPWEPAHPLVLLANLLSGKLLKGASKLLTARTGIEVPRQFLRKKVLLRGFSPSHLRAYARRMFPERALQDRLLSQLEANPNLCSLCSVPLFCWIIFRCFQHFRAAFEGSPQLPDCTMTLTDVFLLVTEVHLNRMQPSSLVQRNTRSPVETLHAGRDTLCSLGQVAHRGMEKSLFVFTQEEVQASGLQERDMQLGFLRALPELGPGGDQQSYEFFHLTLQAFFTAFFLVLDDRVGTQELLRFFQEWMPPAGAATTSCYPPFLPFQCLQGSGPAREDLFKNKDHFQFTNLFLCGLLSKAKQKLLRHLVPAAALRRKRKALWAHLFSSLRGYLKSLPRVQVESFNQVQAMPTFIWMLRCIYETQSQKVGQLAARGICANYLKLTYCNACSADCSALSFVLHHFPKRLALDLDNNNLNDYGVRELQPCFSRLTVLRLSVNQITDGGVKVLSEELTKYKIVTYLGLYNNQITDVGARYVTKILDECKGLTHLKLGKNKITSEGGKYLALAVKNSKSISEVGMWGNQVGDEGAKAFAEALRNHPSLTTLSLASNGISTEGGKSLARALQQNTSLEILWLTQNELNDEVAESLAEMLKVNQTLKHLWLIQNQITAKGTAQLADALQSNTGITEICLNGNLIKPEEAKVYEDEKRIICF

outcome, active:
CCOC(=O)c1sc(N2C(=O)C(O)=C(C(=O)c3ccco3)C2c2ccco2)nc1C (configuration not stated), O=C(Nc1ccccc1)C1=C(c2ccccc2)S(=O)(=O)CCS1(=O)=O, O=C(NC(=C(Cl)Cl)S(=O)(=O)c1ccc(Cl)cc1)c1ccccc1, O=C(Oc1c(-c2ccccc2)c(=O)n2c3c(cccc13)CC2)c1ccccc1, Cc1cc2c(NCc3ccccc3)ncnc2s1.Cl, Cc1ccc(N=c2oc3cc(O)ccc3cc2C(N)=O)cc1, Cc1ccc(S(=O)(=O)Nc2ccccc2C(=O)Nc2nc(-c3ccc(F)cc3)cs2)cc1, N#Cc1cccc(NC(=O)COC(=O)c2ccccc2C(=O)c2ccc(Cl)c([N+](=O)[O-])c2)c1, CN(C)S(=O)(=O)c1cccc(NC(=O)CSc2cccc3cccnc23)c1, O=C(NCCc1ccccc1F)c1ccc2c(c1)OCCO2, CCN(c1ccccc1)S(=O)(=O)c1ccc(NC(=S)NC(=O)c2cccs2)cc1, O=C1N/C(=N\N=C\c2ccccn2)SC1Cc1cccc(SC(F)F)c1 (configuration not stated), COc1ccc2cc3c(N)nn(C(=O)c4ccccc4Cl)c3nc2c1, COCCn1c(C)cc(C(=O)COC(=O)c2cccc(O)c2)c1C, C/C(=N\NC(=O)c1cc(-c2cccs2)nc2ccccc12)c1ccccn1, Cc1ccc(NC(=O)c2ccccc2NS(=O)(=O)c2ccc(F)cc2)cc1S(=O)(=O)N1CCCCC1, Cc1cc(C(=O)NC2CCCc3c2cnn3-c2ccc(C(C)(C)C)cc2)nn1C (configuration not stated), O=C(c1ccc(S(=O)(=O)c2cccc(Cl)c2)c([N+](=O)[O-])c1)N1CCN(Cc2ccccc2)CC1, COc1ccc(OC)c(Nc2nc(N)nc(CCl)n2)c1, C=CCn1c(Oc2ccccc2F)nc2c1c(=O)n(C)c(=O)n2C, O=C(COc1ccc(Br)cc1Cl)NC(=S)N1CCc2ccccc21, Br.CCCCCCCCn1c2c(c(=N)c3ccccc31)CCC2, COc1ccc(-c2c[n+]3c(n2-c2ccc(C)cc2)CCCCC3)cc1.[Br-], COc1cccc(CN(C)C(=O)c2cc(COc3ccc4ncccc4c3)on2)c1, N#Cc1c(NC(=O)CSc2ncn[nH]2)sc2c1CCCCC2, C/C(=N\NC(=O)c1ccc(F)cc1)c1ccccn1, COc1ccc(-n2nnnc2S(=O)(=O)CC(=O)N2CCCCC2)cc1, Cc1ccc(NC(=O)CSc2nn(-c3ccccc3)c(=S)s2)cc1S(=O)(=O)N(C)C, O=C(Nc1nnc(-c2ccco2)o1)c1ccc2ccccc2c1, CC(=O)c1ccc(N2CCN(S(=O)(=O)c3ccc4c(c3)CC(C)N4C(C)=O)CC2)cc1 (configuration not stated), COc1ccc2c(c1)c(C(C)=O)c(C)n2-c1ccc(C(C)=O)cc1, CCOc1ccc(Nc2nc(N)nc(CCl)n2)cc1, COc1ccc2[nH]c(=O)c3c(c2c1)OC(C)(C)C=C3, O=C(COc1ccc2c(-c3ccccc3)cc(=O)oc2c1)Nc1ccc(CCO)cc1, Cc1cc(C)cc(NC(=O)CSc2nnc(Cc3cccn3C)n2-c2ccc(F)cc2)c1, COCC1CCN(C(=O)c2cc(COc3cccc4cnccc34)on2)CC1, O=C(Nc1ccc2nc3n(c(=O)c2c1)CCCCC3)c1c(F)ccc([N+](=O)[O-])c1F, Cc1ccc(C(=O)NC(=S)N(C)C2CCCCC2)cc1Br, Cc1csc2ncnc(N3CCN(C(=S)Nc4ccc(F)cc4F)CC3)c12, Cc1ccc(S(=O)(=O)Nc2nc3ccccc3nc2Nc2cccc(S(=O)(=O)N3CCCC3)c2)cc1, Cc1c(C(C)NC(=O)c2cc(COc3cccc4cnccc34)on2)cnn1C (configuration not stated), O=C(CCl)N(c1ccccc1)c1ccccc1, Cc1cccc(C)c1OCC(=O)OC/C(O)=C(\C#N)c1nc2ccccc2[nH]1, C/C(=N\NC(=O)C1COc2ccccc2O1)c1ccccn1 (configuration not stated), Cn1ncc2c(N3CCN(c4ccc(Cl)c(Cl)c4)CC3)ncnc21, C/C(=N\NC(=O)c1ccc(Cl)cc1)c1ccccn1, O=C(CCCc1nc(-c2ccc(Cl)cc2)no1)NC1CCCCC1, O=C(Nc1ccc(S(=O)(=O)N2CCCCC2)cc1)c1ccc(CN2CCOCC2)cc1, Cc1csc2c(N3CCN(C(=S)Nc4ccc(C(F)(F)F)cc4)CC3)ncnc12, COc1cccc(-n2nnnc2S(C)(=O)=O)c1, O=c1c2cc(Br)ccc2nc(-c2cccc(C(F)(F)F)c2)n1O, CC(C)(C)OC(=O)NCC(=O)Oc1cc2oc(=O)cc(-c3ccccc3)c2cc1Cl, COc1ccc(C(=O)N/N=C(\C)c2ccccn2)cc1OC, CC(C)c1noc2ncc(C(=O)c3cc(Cl)cc(Cl)c3O)cc12, Cc1ccccc1Oc1cc(-n2ncc(Cl)c(Cl)c2=O)ncn1, CC(=O)c1cccc(NC(=O)/C=C/c2ccc([N+](=O)[O-])s2)c1, CN(CC1CCCO1)S(=O)(=O)c1ccc(C(=O)Nc2nc3cc4c(cc3s2)OCO4)cc1 (configuration not stated), CN(Cc1ccccc1)S(=O)(=O)c1nnc(NC(=O)c2ccc(F)cc2)s1, Cc1ccc(-n2[nH]c(C)c(/C=N/Nc3ccc([N+](=O)[O-])cc3[N+](=O)[O-])c2=O)cc1C, C=C1C(=O)[C@@]23[C@H](O)C[C@@H]4C(C)(C)CC[C@H](O)[C@@]4(C)[C@@H]2CC[C@@H]1[C@H]3O, O=C(Cc1ccc(Cl)cc1)c1c[nH]c(C(=O)NCc2cccnc2)c1, Br.CCCCCCCCCCn1c2c(c(=N)c3c1CCC3)CCC2, Cc1ccc2[nH]c3c(N4CCc5ccccc5C4)ncnc3c2c1, CCS(=O)(=O)c1ncc(Cl)c(C(=O)Nc2ccc(C)cc2)n1, CCc1cc(C(=O)NC2CCCc3c2cnn3-c2cccc(C)c2C)n(C)n1 (configuration not stated), N#CC(c1cccc(Cl)c1)c1ccc2c(C(F)(F)F)cc(C(F)(F)F)nc2n1 (configuration not stated), COc1cccc(N2CCN(c3ncnc4c3[nH]c3ccccc34)CC2C)c1 (configuration not stated), COc1ccc(Cc2nc3ccc(C(=O)N4CCN(C)C(C)C4)cc3o2)cc1OC (configuration not stated), N#CC(C#N)=C(Nc1ccc(F)cc1)SCc1cccc(Br)c1, O=C(CCCc1nc(-c2ccc(Cl)cc2)no1)NC1CCCC1, COc1ccccc1N1CCN(C(=O)C2CCCN(S(=O)(=O)c3ccc4c(c3)oc(=O)n4C)C2)CC1 (configuration not stated), CCOc1cc(S(=O)(=O)NCc2ccncc2)ccc1Cl, Cc1cc(Cl)c(S(=O)(=O)N2CCCCCC2)cc1OCC(=O)NC1CCCCC1, Br.O=[N+]([O-])c1ccc(N/N=C/c2sc(N3CCOCC3)nc2-c2ccccc2)c(S(=O)(=O)Nc2ccc(Cl)cc2)c1, Cn1cc([N+](=O)[O-])c(C(=O)Nc2cc(Oc3ccccc3)cc([N+](=O)[O-])c2)n1, O=C(NCCc1ccccc1)c1ccc2c(c1)OCCCO2, COc1ccc(Nc2ncnc3ccc(Br)cc23)cc1OC, CCn1nc(C)cc1C(=O)NC1CCCc2c1cnn2-c1ccc(C)c(C)c1 (configuration not stated), O=[N+]([O-])c1cccc(NC(=S)Nc2nc(-c3ccc(Cl)cc3Cl)cs2)c1, CC[C@@]1(O)C(=O)OCc2c1cc1n(c2=O)Cc2cc3c(N)cccc3nc2-1, Cc1cc(Br)ccc1SCC(=O)OC/C(O)=C(\C#N)c1nc2ccccc2[nH]1, COc1ccc2c(C#N)c3ccccn3c2c1, COc1ccc(Oc2ccccc2/C=N/O)cc1, N#Cc1ccc(C(=O)Nc2nc(-c3cccs3)c(C(=O)C(F)(F)F)s2)cc1, O=C(Nc1cc(S(=O)(=O)Nc2ccccc2Cl)ccc1O)c1cc2c(s1)CCCC2, Cc1[nH]c(=O)c(C(=O)/C=C/c2ccccc2)c2c1CCCC2, CC1CCc2nc(N)c(C#N)c(-c3cccnc3)c2C1 (configuration not stated), CC(=C/c1ccccc1)/C=N/n1c(-c2ccncc2)n[nH]c1=S, Cc1ccc(CSC(Nc2ccc(F)cc2)=C(C#N)C#N)cc1, Cn1cc([N+](=O)[O-])c(C(=O)Nc2nc(-c3ccc(Cl)cc3)cs2)n1, CC(=O)N1CCCc2cc(S(=O)(=O)N3CCCC(C(=O)N4CCN(c5cc(C)ccc5C)CC4)C3)ccc21 (configuration not stated), Cc1ccc2cccc(NS(=O)(=O)c3ccccc3)c2n1, COc1ccc(-c2cc(C(F)(F)F)nc(S(C)(=O)=O)n2)cc1OC, CSc1nnc(NC(=O)c2nc(S(=O)(=O)Cc3ccc(C)cc3)ncc2Cl)s1, COc1ccccc1N1CCN(c2nc(C)nc3c2oc2ccccc23)CC1.Cl, Cc1ccc(-c2nn(-c3ccccc3)cc2/C=N/NC(=O)c2ccc(Br)o2)cc1, CN(c1ccccc1)S(=O)(=O)c1cccc(NC(=O)c2cc(=O)c3ccccc3o2)c1, COc1cccc(C(=O)Nc2ccc(Oc3cccc(C(F)(F)F)c3)nc2)c1, Cc1ccc(Cl)cc1N1CCN(C(=O)c2cc3c(=O)[nH]c4ccccc4c3n2C)CC1, O=C(NCc1cccs1)c1nc2c(nnn2Cc2ccccc2Cl)c(=O)[nH]1, O=c1cc(C(F)(F)F)[nH]c2ccc(OC(F)(F)F)cc12, N=C1S/C(=C\c2ccco2)C(=O)N1c1nccs1, Cc1ccc(-c2nn(CCC(=O)O)cc2/C=C\C(=O)c2ccc(Br)cc2)cc1, COc1ccc(-c2cc(C(F)(F)F)nc(S(=O)(=O)CCCC(=O)Nc3cccnc3Cl)n2)cc1OC, CCC(C)N(CC(=O)Nc1cccc(C)c1C)C(=O)CCl (configuration not stated), Cc1onc(-c2c(F)cccc2Cl)c1C(=O)Nc1nnc(C(F)(F)F)s1, Cc1cc(C(=O)NC2CCCc3c2cnn3-c2ccc(C)c(C)c2)n(C)n1 (configuration not stated)
